Experimental data published in the supplement of paper PMC12632987.
Over roughly 4,500 sequences, “median log2 fold change of GCK-ALFA target abundance (FLAG IP / Myc IP barcode read proportion)” has its median near 0.078; the lowest 2% begin near -0.6. This excerpt belongs to a sample that is enriched for the lowest values.

B1: GBRAP_184_5132 (protein)
chain: TLLERAVEAKTAEELIAKARAVVEEAAAAGARLVLSVFAEDLSVEDNIAVIRELGELKAAHPQIEAIIVDLPEVSEEDLDKLIEAADAAGVKLVAAIPDE
B2: GBRAP_52_6073 (protein)
chain: MEEKIEKLAEEITEAIKAGDDEKALELLEKAVKELSEEEIKKLLVLTAKKVAKLNEEEHERFVDILDEFEDILIENGISEEDALLIVGDALAALAKEVAK
B3: GBRAP_52_6102 (protein)
chain: MREELRKKVREILELVREGKLEEARKKIKELVESLNDEEIRLVADEIAELAREAAPEDLDAVWTLAEMFAEELEKAGKPEVLVDYLLASTAAALYEREQA
B4: GBRAP_195_5410 (protein)
chain: MKVVGRVLRIEESDTPEDILAKIEAIVAEVKEESNGDLVLVVARHPSVPEETVRAAVAEAAERYPEIKITVEIFDDISLPLETLEAFARMEVANEEEERE
B5: GBRAP_160_3988 (protein)
chain: EEEKKKLLKEIEEIFKETYELASGEDPENRLTVVRVHMGEILLLAEESGILSEESIEKIDEILDELVEKVAANPDMTDEELKALLEEALKKIKEIIEAEK
B6: GBRAP_137_3679 (protein)
chain: MKVKITIEEHEDVVEITVTIEDKETGEELAEKIEDIAVEVGALAISVEKNEDGTYEVTIYVPKEKLEELLKKILELLKDADEVEIIRIVDGKETVEVIKN
B7: GBRAP_73_6498 (protein)
chain: LTDTGLTDEEIADIVDHENDIFNGGEEAYEAAVARIRAALPELSPERQELLRRILEAAERAKKKDKLLAYELVALALAVVEGLDLEKARRALEALEKRLE
B8: GBRAP_52_6205 (protein)
chain: MHERMRAHARELVALVKAGDLDAARAYARELARTLNEEELELLGEELVELAKTAAPEDLDAIFKAAEILSDVLEEEGFDEALADGLLNRVAAALYERELK
B9: GBRAP_160_4347 (protein)
chain: MEAAEKLIKELKEATERVIAEVDKLSVEQVAVVAAGEFGAVAMEAAEDERYSDEMVDVIIDAQDKILAFLDENKDASPEEIKEGIKKITEEAIKKIKEIA
B10: GBRAP_160_4081 (protein)
chain: SAAHEKLIKEVTEIFDEALKMMEGVTPAEAVAIALVALGEVALLIEEEEELSEEDKDKLLALVDAAEAEVRAAADATVAELKALLERHRDEIVAAIKALD
B11: GBRAP_35_5623 (protein)
chain: NTDKEIAEAVVAVLEDTLLAKDTVPADTFIDTAIKVARLGIEVAKELKEYKENAKKILEAVEKLLKAAKERAKETGAPEEKLKEIEKLLKEVEELKKKLE
B12: GBRAP_11_2643 (protein)
chain: KKEKLKKAAELAKKAIEALKKLLEEGVDNEELRKKIEELLEELSKLVKEYADESLKKLVEIAKELWKKSLEDPENAEEYVKNLLAALRVLSAELEEEIEE
B13: GBRAP_160_4726 (protein)
chain: SERIREFVERFEERFLETIEATEDESKEEQAAMFRGTAGEILMEALEEPFLSDEMEDVVAEELDALVAELEANWDASKEEKKAIVREHMERLRERLLALA
B14: GBRAP_160_4491 (protein)
chain: SAKVEEAKKEVKAIVDDAVDAIAEAPADQRAAIARAYAGDIVQTLLELGVVTDEQAETVLDTAEAGLAAVVAASAAGAAAAAAAAAALVATLNDMIKKFS
B15: GBRAP_14_3817 (protein)
chain: MEELKKKIKEILDDLYEELVEDIGLDEEKVKKLIDKALEEIFKALDDPEGSEEKIKEIMEKLKKEIEKLAAELGADEAAAARALVTDAEYEIDEAIEEAK
B16: GBRAP_160_4228 (protein)
chain: METVEKIVEIFRETFLEALELIEGESEEERRVILDVAVGEIILEVEEIEEATDEMVEIVDERAEKLAERLLAARDASREERRALVEEEAKKLREELEKLA
B17: GBRAP_52_6106 (protein)
chain: ARARVRALVEEALALVRAGREEEARALLEAFARTANEEELELFAEALAELAREAAPEDLDAVWRLAEMAAEALEAAGWPDVLVDDLLARVAAALYERELK
B18: GBRAP_160_4092 (protein)
chain: SEEIEKLIEEIDELRDETKEMIKGESREERATIIRGFGGEVIMLLFESGIVSEEVEDLADELFDELVATVEANPELTEEEIFALIDETVDEIKEAIKEDH
B19: GBRAP_80_6797 (protein)
chain: AAAALAAALAALAEVDAELAARVAAIVATARALGVSDADLADFVAAVLELAKADKEEAAALVDETEALLAEEAARGDTANATAVIRVHAGDALLAVEELE

target: GABARAP, O95166; assay: median log2 fold change of GCK-ALFA target abundance (FLAG IP / Myc IP barcode read proportion) (log2 ratio); each designed protein is fused to an ALFA-tag nanobody in HEK293 cells to bring the named protein to FLAG-tagged glucokinase (GCK); Myc marks an untargeted standard; higher = target protein stabilised (more abundant); settings: target protein: 3xFLAG-MCP-GCK-ALFA reporter; HEK293 landing pad (RPLP)
Sequence (O95166 whole entry, the tested form may be a part): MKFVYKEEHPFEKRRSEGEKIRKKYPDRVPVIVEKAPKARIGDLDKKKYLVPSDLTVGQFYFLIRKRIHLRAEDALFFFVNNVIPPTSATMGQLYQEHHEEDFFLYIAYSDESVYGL
Procedure, shortened: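 Sequencing of reverse-transcribed, amplified circular RNA barcodes from anti-FLAG and anti-Myc immunoprecipitates provided the readout for an ALFA-nanobody-fused binder library recombined into HEK293 landing-pad cells. Those cells were induced with 2 μg mL^−1 doxycycline, transfected with a plasmid expressing a FLAG-tagged target and a Myc-tagged standard, and lysed after 48 h. Target abundance is the per-binder median log2 ratio of FLAG to Myc barcode read proportions. Only barcodes at a proportion of ≥10^−7 in both replicates and binders with ≥3 barcodes per replicate were kept, with a 10^−6 pseudocount added before the two replicates were pooled.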

Row | Binder | median log2 fold change
1 | B1 | 0.00161
2 | B2 | -0.605
3 | B3 | 0.197
4 | B4 | 0.261
5 | B5 | -0.199
6 | B6 | -0.124
7 | B7 | -0.718
8 | B8 | -0.122
9 | B9 | 0.152
10 | B10 | 0.134
11 | B11 | -0.669
12 | B12 | 0.271
13 | B13 | 0.0951
14 | B14 | -1.1
15 | B15 | -0.057
16 | B16 | -0.393
17 | B17 | -0.266
18 | B18 | -0.649
19 | B19 | -0.147
